{"source": "PubChem BioAssay AID488857", "about": "(Sanford-Burnham Center for Chemical Genomics, 2010)", "note": "The campaign covered roughly 1,400 compounds. About 560 (40%) were called active. So high a share suggests a set chosen from earlier hits. This is one part of the list. A number with no mark means an inactive call.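 How the source made its calls: active means mean inhibition over duplicate tests at 10 µM above 50%; inactive means the rest.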", "data": [{"assay": "ASC/caspase-1 reporter retest in S. cerevisiae at one dose, specificity check for NALP1 project (AID 488857)", "details": "S. cerevisiae ASC/Caspase-1, beta-galactosidase luminescence, 24 h; at 10 µM; active compounds read high", "values": [{"smiles": "C=CCn1c(CNC(=O)c2cccs2)nnc1SCC(=O)Nc1ccc(C(=O)O)cc1", "inhibition": "28.1%"}, {"smiles": "Cc1cccc(/C(N)=N/OC(=O)c2cccc3ccccc23)c1", "inhibition": "52.9% (active)"}, {"smiles": "CCOc1ccc(CNC(=O)c2cc3oc4ccccc4c3n2C)cc1", "inhibition": "32.7%"}, {"smiles": "CC1CC1C(=O)Nc1nc(-c2ccccc2)cs1", "note": "(stereo not drawn)", "inhibition": "68.5% (active)"}, {"smiles": "O=C(NC(Cc1c[nH]c2ccccc12)C(=O)O)/C(=C\\c1ccc2c(c1)OCO2)NC(=O)c1ccccc1", "note": "(stereo not drawn)", "inhibition": "28.8%"}, {"smiles": "O=C(Cn1nnc2ccccc21)OCC(=O)c1ccc(Cl)cc1", "inhibition": "39.8%"}, {"smiles": "CCOC(=O)c1cccnc1SCC(=O)NCc1ccccc1", "inhibition": "54.2% (active)"}, {"smiles": "Cc1c(C(=O)NCC2COc3ccccc3O2)oc2ccc(S(=O)(=O)N3CC(C)CC(C)C3)cc12", "note": "(stereo not drawn)", "inhibition": "30.4%"}, {"smiles": "CC(C)c1ccc(NCCC(=O)c2cccs2)cc1", "inhibition": "42%"}, {"smiles": "CN(C)Cc1ccccc1COc1ccccc1", "inhibition": "31.8%"}, {"smiles": "CCCCOc1ccc(C(=O)CCN2CCCCC2)cc1", "inhibition": "32.5%"}, {"smiles": "CN(C)CCN(Cc1ccccc1)c1nccc(N(C)C)c1C#N", "inhibition": "26.8%"}, {"smiles": "CN(C)/C=N/n1cnc2ccccc2c1=O", "inhibition": "32%"}, {"smiles": "CN(C)c1ccc(NC(=O)COC(=O)c2cc(Cl)ccc2[N+](=O)[O-])cc1", "inhibition": "68% (active)"}, {"smiles": "CC1(C)CC(=O)c2c(-c3cccs3)n[nH]c2C1", "inhibition": "44.1%"}, {"smiles": "CN(C)CCNC(=O)COc1ccc(Cl)cc1Cl", "inhibition": "28.3%"}, {"smiles": "CC(C)Oc1ccc(NC(=O)CCC(=O)O)cc1", "inhibition": "28.5%"}, {"smiles": "O=C(OCCN1CCCCC1)c1cc2ccccc2o1", "inhibition": "18.4%"}, {"smiles": "CC(/C=N/NC(=O)c1c(Br)cnn1C)=C\\c1ccccc1", "inhibition": "56.6% (active)"}, {"smiles": "CCCCCCCCCCCCCCCC[n+]1cccc(C(=O)N(CC)CC)c1", "inhibition": "93.2% (active)"}, {"smiles": "CC(C)c1ccc(-c2c(C#N)c(N)nc3c2CCCCC3)cc1", "inhibition": "23.8%"}, {"smiles": "N/C(Cc1ccccc1)=N\\OC(=O)c1cccc2ccccc12", "inhibition": "51.2% (active)"}, {"smiles": "COc1cccc(N2C(=O)C(O)=C(C(C)=O)C2c2ccc(OC)c(OC)c2)c1", "note": "(stereo not drawn)", "inhibition": "31%"}, {"smiles": "O=C(Nc1cc(Cl)ccc1-n1cncn1)c1ccc([N+](=O)[O-])s1", "inhibition": "92% (active)"}, {"smiles": "CCOc1ccccc1C1CC(=O)NC(SCC(=O)Nc2nccs2)=C1C#N", "note": "(stereo not drawn)", "inhibition": "10.7%"}, {"smiles": "Nc1nc(NCc2ccco2)nc(N2CCCCCC2)c1[N+](=O)[O-]", "inhibition": "62.4% (active)"}, {"smiles": "Cc1cc(=O)n2ccccc2c1C#N", "inhibition": "15.6%"}, {"smiles": "CC1(C)CCSC(/C=C/c2ccccc2)=N1", "inhibition": "92% (active)"}, {"smiles": "CCC(C)NCCOc1cccc(Br)c1", "note": "(stereo not drawn)", "inhibition": "39.6%"}, {"smiles": "C=CCCCCc1nc2ccccc2c(=O)n1N", "inhibition": "36.1%"}, {"smiles": "O=C(/C=C/c1ccc(F)cc1)NCCc1ccc2c(c1)OCCO2", "inhibition": "61.6% (active)"}, {"smiles": "Cc1cccc(OCCCSc2nc3ccc(C)cc3[nH]2)c1", "inhibition": "83.2% (active)"}, {"smiles": "COc1ccc(/C=C2\\SC(N3CCc4ccccc4C3)=NC2=O)cc1", "inhibition": "76.5% (active)"}, {"smiles": "O=C(Nc1ccc2nc3ccccc3nc2c1)c1ccccc1", "inhibition": "90.7% (active)"}, {"smiles": "O=C1/C(=C/c2ccccc2)CCCc2ccccc21", "inhibition": "72.1% (active)"}, {"smiles": "Cc1ccc(C)c(NC(=O)CSc2nnc(-c3ccccc3)o2)c1", "inhibition": "45.4%"}, {"smiles": "CCCC(CCC)c1nc2ccncc2[nH]1", "inhibition": "39.7%"}, {"smiles": "COc1ccc(-c2nc(CCNC(=O)c3cccs3)cs2)cc1", "inhibition": "54.7% (active)"}, {"smiles": "COCc1cc(=O)[nH]c(/N=C(\\N)Nc2cccc(C)c2)n1", "inhibition": "25.1%"}, {"smiles": "CCN(CC)c1ccc(/C=C2/SC(=O)N(C(C)C)C2=O)o1", "inhibition": "71% (active)"}, {"smiles": "Cn1c(=O)c2c(nc(Sc3ncccn3)n2Cc2ccccc2Cl)n(C)c1=O", "inhibition": "26.6%"}, {"smiles": "CCOc1ccc(N=c2oc3cc(O)ccc3cc2C(=O)NCC2CCCO2)cc1", "note": "(stereo not drawn)", "inhibition": "33%"}, {"smiles": "CCOC(=O)C[N+](CC)(CC)CC#Cc1ccccc1", "inhibition": "5.45%"}, {"smiles": "CCOC(=O)c1ccc(N2C(=O)CC(N3CCCC(C)C3)C2=O)cc1", "note": "(stereo not drawn)", "inhibition": "49.7%"}, {"smiles": "O=C1C=CC(=O)N1CCCCCCN1C(=O)C=CC1=O", "inhibition": "73.7% (active)"}, {"smiles": "CCCCCCCCCCCCCCCCn1cc[n+](CC(C)=O)c1", "inhibition": "80.2% (active)"}, {"smiles": "c1csc(CNc2nc3ccccc3n2CCN2CCOCC2)c1", "inhibition": "35.6%"}, {"smiles": "Cc1ccc(NC(=O)/C=C\\C(=O)NCC(=O)O)cc1C", "inhibition": "39%"}, {"smiles": "O=C(/C=C/c1ccccc1)/C=C/c1ccccc1", "inhibition": "54.5% (active)"}, {"smiles": "COc1ccc2cc(C(C)c3nc4ccccc4c(=O)n3N)ccc2c1", "note": "(stereo not drawn)", "inhibition": "59.4% (active)"}, {"smiles": "CC1(C)CC(=O)C2=C(C1)OC(N)=C([N+](=O)[O-])C2c1cccs1", "note": "(stereo not drawn)", "inhibition": "39.2%"}, {"smiles": "O=C1CC(c2ccccc2Cl)CC(O)=C1C=Nc1ccccc1", "note": "(stereo not drawn)", "inhibition": "61.9% (active)"}, {"smiles": "CCCCNC(=O)COC(=O)c1ccc(Cl)c(S(N)(=O)=O)c1", "inhibition": "37.4%"}, {"smiles": "Cc1ccc2cc(CN(Cc3ccco3)C(=O)NC3CCCCC3)c(=O)[nH]c2c1C", "inhibition": "42.8%"}, {"smiles": "Cc1nc(NC(=O)/C=C/c2ccccc2)n[nH]1", "inhibition": "48.2%"}, {"smiles": "O=C(Cn1cccc(C(F)(F)F)c1=O)c1ccc(Cl)cc1", "inhibition": "20.5%"}, {"smiles": "COC(=O)COc1ccc(S(=O)(=O)NCCC2=CCCCC2)cc1Cl", "inhibition": "40.1%"}, {"smiles": "COC(=O)c1ccccc1NC(=O)C1CCN(C(=O)c2cc(OC)cc(OC)c2)CC1", "inhibition": "34.1%"}, {"smiles": "Cc1ccc2nc(-c3ccc(NC(=O)CN(c4ccccc4C)S(C)(=O)=O)cc3)sc2c1", "inhibition": "44.1%"}, {"smiles": "O=C(O)[C@@H](c1ccccc1)N1Cc2ccccc2C1=O", "inhibition": "22.6%"}, {"smiles": "COc1ccc(C(=O)c2c(C(F)(F)F)oc3c2C(=O)c2ccccc2C3=O)cc1", "inhibition": "20.5%"}, {"smiles": "CC1CCN(c2nc(NCc3ccco3)nc(N)c2[N+](=O)[O-])CC1", "inhibition": "73% (active)"}, {"smiles": "CCCCN(C)C(=O)c1nc2ccccn2c1CNCCCn1ncc2ccccc21", "inhibition": "33.2%"}, {"smiles": "O=C(CNC(c1ccccc1)c1ccccc1)Nc1c(F)cccc1F", "inhibition": "39.8%"}, {"smiles": "S=C(NC1CCCCC1)NN(c1ccccc1)c1ccccc1", "inhibition": "53.4% (active)"}, {"smiles": "Cc1sc(N)nc1-c1ccc(Oc2ccccc2)cc1", "inhibition": "76.5% (active)"}, {"smiles": "CC1CCCCN1C(=S)NCCc1ccccc1", "note": "(stereo not drawn)", "inhibition": "59.1% (active)"}, {"smiles": "CC(=O)NS(=O)(=O)c1ccc(NC(=O)CSc2ccccc2)cc1", "inhibition": "18.9%"}, {"smiles": "CCOC(=O)/C(=C/c1ccc(OC(=O)c2ccccc2)cc1)C(C)=O", "inhibition": "59.9% (active)"}, {"smiles": "Cc1cc2ccccc2n1CCNCc1c(C(=O)N2CCOCC2)nc2ccccn12", "inhibition": "21.8%"}, {"smiles": "Cc1cccc(C(=O)NNC(=O)CN2C(=O)c3ccccc3C2=O)c1", "inhibition": "32.6%"}, {"smiles": "Cc1cc2ncn(/N=C/c3ccc([N+](=O)[O-])s3)c2cc1C", "inhibition": "67.8% (active)"}, {"smiles": "Cc1ccc(-c2csc3ncnc(Oc4cccc5ccc(C)nc45)c23)cc1", "inhibition": "63% (active)"}, {"smiles": "O=C(Nc1ccc(-c2cn3ccccc3n2)cc1)c1ccco1", "inhibition": "84% (active)"}, {"smiles": "O=C(c1ccco1)N1CCN(Cc2cn[nH]c2-c2cccc3ccccc23)CC1", "inhibition": "26%"}, {"smiles": "C/C(=N/NC(=O)c1nnn(-c2nonc2N)c1COc1ccccc1)c1ccc(O)cc1", "inhibition": "27.6%"}, {"smiles": "COC(=O)/C(=N/Nc1ccc(C)cc1)N1CCCc2ccccc21", "inhibition": "40.6%"}, {"smiles": "CCC(C)c1ccccc1NC(=O)CN1CCN(C/C=C/c2ccccc2)CC1", "note": "(stereo not drawn)", "inhibition": "55% (active)"}, {"smiles": "CCNc1c(C(=O)O)ccc2c1C(=O)c1ccccc1C2=O", "inhibition": "39.5%"}, {"smiles": "CCCCNC(=O)Nc1cc(C)on1", "inhibition": "27.1%"}, {"smiles": "CCn1c(COc2ccccc2C)nnc1SCC(=O)N1CCN(c2ccccc2)CC1", "inhibition": "40.5%"}, {"smiles": "COc1ccc(-c2[nH]ncc2CN2CCC(OCc3ccccn3)CC2)c(F)c1", "inhibition": "21.9%"}, {"smiles": "O=C(Nc1ccc(F)cc1)c1cccnc1N1CCCCC1", "inhibition": "43.2%"}, {"smiles": "CN(C)c1ccc(O)c2c1CC1CC3[C@@H](N(C)C)C(=O)C(C(N)=O)=C(O)[C@]3(O)C(=O)C1=C2O", "note": "(stereo partly drawn)", "inhibition": "31.9%"}, {"smiles": "Cc1ccc(Nc2nc(N)c([N+](=O)[O-])c(NCc3ccco3)n2)cc1C", "inhibition": "60.8% (active)"}, {"smiles": "CN(C)Cc1ccccc1Sc1ccccc1Br", "inhibition": "49%"}, {"smiles": "O=C1C(Cl)=C(N2CCN(c3ccccc3[N+](=O)[O-])CC2)C(=O)c2ccccc21", "inhibition": "68.8% (active)"}, {"smiles": "COc1ccc(CN2CCNC(=O)C2CC(=O)N(Cc2nccn2C)C(C)C)c(OC)c1", "note": "(stereo not drawn)", "inhibition": "26.1%"}, {"smiles": "CC1=CC2=NC(=O)/C(=C\\c3cccn3CCOc3cccc(C)c3)C(=N)N2O1", "inhibition": "85.1% (active)"}, {"smiles": "CCOC(=O)C1=C(O)c2ccccc2C(=O)/C1=C\\c1ccc(C)cc1", "inhibition": "24.1%"}, {"smiles": "CC(C)NCCCCOc1cccc(Br)c1", "inhibition": "45.5%"}, {"smiles": "Nc1ccc(Oc2cccc(Oc3ccc(N)cc3)c2)cc1", "inhibition": "48%"}, {"smiles": "COc1ccc(OC)c(NC(=O)c2sc3nc(Cc4ccccc4)cc(C(F)(F)F)c3c2N)c1", "inhibition": "40.6%"}, {"smiles": "Cc1ccc(-c2cc(NC(=O)CSc3n[nH]c(N)n3)n(-c3ccccc3)n2)cc1", "inhibition": "21.9%"}, {"smiles": "CCCNCC1COc2ccccc2O1", "note": "(stereo not drawn)", "inhibition": "37.9%"}, {"smiles": "COc1cc(CNC2CCCCCCC2)cc(Br)c1OCC#N", "inhibition": "32.9%"}, {"smiles": "O=C(CN1CCSC1=NCc1ccccc1)c1ccc(Cl)c(Cl)c1", "inhibition": "61% (active)"}, {"smiles": "CCOC(=O)c1c(-c2ccccc2)nc2ccccn12", "inhibition": "99.1% (active)"}, {"smiles": "COC(=O)C(Cc1ccccc1)NC(=O)COc1ccc(C(C)(C)C)cc1", "note": "(stereo not drawn)", "inhibition": "34.1%"}, {"smiles": "CCOc1ccccc1N1CCN(C(=O)CCCc2nc3ccccc3s2)CC1", "inhibition": "48.7%"}, {"smiles": "COC(=O)C(CCSC)NC(=O)Cn1ncc2c(=O)oc3ccccc3c21", "note": "(stereo not drawn)", "inhibition": "42%"}, {"smiles": "CCCCCOc1ccc(Br)cc1/C(C)=N/NC1=NCCN1", "inhibition": "78.4% (active)"}, {"smiles": "CC1CCCC(NC(=O)C2CCN(S(=O)(=O)N3CCCCC3)CC2)C1C", "note": "(stereo not drawn)", "inhibition": "36.5%"}]}]}
